Values joined by “and” are separate entries in the source; they are usually repeats but may differ in a detail not shown here. Equal values may be shown once. This is part of a sample that, as a whole, favours compounds with a hit. Of some 83,000 tested, about 20% had one in any assay.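 Negative percent growth values reflect cell death: -40 means 40% of the cells present at the start died, and -100 means all died.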 Unmarked numbers belong to inactive results. Active and inactive are the calls of the source. Rule for the calls: active = growth percent below 10; inactive = the rest.
tested on: HL-60(TB) leukemia; assay: NCI-60 one-dose screen, 48 h (100 = growth as untreated, 0 = no growth, -100 = all killed); conditions: 10 µM unless noted

Compound | growth
Cc1[nH]c2ccc(F)cc2c1CCNC(=O)C1CCN(C(=O)c2ccccc2)CC1 | 102% [25 µM]
COc1cc2cc(Oc3ccc(NC(=O)c4cccc(C(F)(F)F)c4)cc3)c(C)nc2cc1OC | 27.8%
O=C1NCC(Nc2ccc(Br)cc2Cl)C(=O)N1 (stereo not given) | 108%
CC(=O)c1c(-c2ccc(OC(F)(F)F)cc2)nc2ccccn12 | 115%
Cc1oc2nc[nH]c(=O)c2c1C(=O)/C=C/c1ccc(Cl)cc1 | -47.8% (active)
CC(=O)Nc1ccc2c(c1)c(NC(C)=O)nn2C(=O)Nc1ccc(Cc2ccccc2)cc1 | 93.1%
O=Nc1ccc(Nc2ccccc2)cc1 | -1.72% (active)
Brc1ccc2[nH]cc(-c3nonc3-c3c[nH]c4ccccc34)c2c1 | 67.3%
COc1cc(C(=O)N/N=C/c2cccc([N+](=O)[O-])c2)cc(OC)c1OC | 41.3%
C=CCOc1ccc2c(c1)CC=C1[C@@H]2CC[C@]2(C)C(=O)/C(=N/O)C[C@@H]12 | 22.7%
Cc1cc(O)c(C(C)C)cc1N | 83.9% and 122%
Cc1cccc2c1NC(=O)C2(c1ccc(O)cc1)c1ccc(O)cc1 | 83%
Clc1ccc(C2=NN(c3ccccc3)[C@H](c3cn(-c4ccccc4)nc3-c3ccccc3)C2)cc1 | 116%
O=C(Nc1cc(Cl)ccc1O)c1ccc(Nc2ccnc(C(F)(F)F)c2)cc1 | -11% (active)
NC(N)=N/N=C(/c1ccccc1)c1ccc(Cl)cc1 | 105%
C=C(C)[C@@H]1CCC=C2CC[C@]3(C)[C@H](CC[C@@H]4[C@@]5(C)CCCNC(C)(C)[C@@H]5CC[C@]43C)[C@H]21 | 27.7%
O=C(O)CNC(=O)C1(N2C(=O)c3ccccc3C2=O)CCCC1 | 90.6%
N#CCCN1CCN(CCC#N)C1=S | 129%
CC(C)(O)C1CCCN1C(=O)c1ccccc1I (stereo not given) | 89.3%
O=C1NC(=O)C2(CCCC2C(=O)O)N1 (stereo not given) | 97.1%

Compound | growth
CCNC(=S)NN | 100%
Cc1cc2c(O)c(-c3cccc(Cl)c3)c3sc(=O)oc3c2cc1C | 23.2%
CCN1C(=O)N(CC)C2C1NN=c1s/c(=C\c3cccnc3)c(=O)n12 (stereo not given) | -27.5% (active)
Cc1cc(C)c(N2C(=O)CC(Sc3ccccc3N)C2=O)c(C)c1 (stereo not given) | 68.8%
CC1=C(Nc2ccc(N3CCN(C)CC3)cc2)C(=O)c2cncnc2C1=O | -26.6% (active)
O=C(O)CCCCc1ccc([N+](=O)[O-])cc1 | 74.8% and 93.9%
O=C1NC(c2ccc(Cl)c(Cl)c2)=C/C1=C\c1ccccc1 | 94.1%
CCOc1ccc(S(=O)(=O)c2ccc(C)cc2)c2c1no[n+]2[O-] | 85.7%
CCc1cccc2c3c(sc12)C(c1ccc(F)cc1)C(C#N)=C(N)O3 (stereo not given) | 1.86% (active)
CC(C)c1cc(CNc2nc(Nc3cc(C4CC4)[nH]n3)cc(N3CCN(C)CC3)n2)on1 | -32.9% (active)
COc1c(B(O)O)cccc1-c1nc2c(F)cc3n[nH]c(C)c3c2c2c1CCCC2 | 6.65% (active)
COc1ccc(C/C(C)=C(/c2ccc(OCCN3CCCCC3)cc2)c2ccc(OC(=O)NCc3ccccc3)cc2)cc1 | -75.1% (active)
C#CCC(C(=O)OCC)C(=O)OCC | 101%
CCCC1=NNC(=O)C1 | 95.6%
N#Cc1c(O)c2c(c(O)c1C#N)C(=O)c1ccccc1C2=O | -38.1% (active)
CCCCCCCCCCCCCCCCCCOc1cccc(CCOP(=O)(O)OCC[N+](C)(C)C)c1 | 73.4%
O=C(Nc1ccc(OS(=O)(=O)c2ccc(F)cc2)cc1)C1CCCCCC1 | 56.4%
COc1cc2cc(Oc3ccc(NC(=O)Nc4cccc(C(F)(F)F)c4)cc3)c(C)nc2cc1OCCN1CCOCC1 | 66.9%
O=C(Nc1cccnc1Nc1ccc(F)cc1)c1cn(Cc2cccc(Oc3ccccc3)c2)nn1 | 26.3%
COc1ccc(C2C(C#N)=C(N)Oc3c2ccc2ccccc32)cc1 (stereo not given) | 22.9%

Reference: PubChem BioAssay (NCI)
